Compound activity as filed in PubChem.
Shown are actives, neighbours in structure and some others; about 6.1% of the full set was active somewhere.
DRD3 agonist = agonists of human D3 dopamine receptor | D3R DiscoveRx beta-arrestin cells, luminescence, 90 min | max activation, % | 410,000 compounds, 0.58% hits | AID 652048; in the data active = max activation above about 30%
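Agonist-mode cell screen: cells plated at 1500/well and incubated overnight at 37 °C, then exposed to library compounds for 90 min at 37 °C. Detection reagent was added for 30–60 min at room temperature, and luminescence was read.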
D1 agonist = activates the human D1 dopamine receptor; P21728; HEK293 T-REx D1 cells, calcium flux, agonist mode; activation, % at 2 µM; 360,000 compounds, 1% hits; AID 504660; in the data active = activation above about 30%
Target sequence (P21728 whole entry, looked up): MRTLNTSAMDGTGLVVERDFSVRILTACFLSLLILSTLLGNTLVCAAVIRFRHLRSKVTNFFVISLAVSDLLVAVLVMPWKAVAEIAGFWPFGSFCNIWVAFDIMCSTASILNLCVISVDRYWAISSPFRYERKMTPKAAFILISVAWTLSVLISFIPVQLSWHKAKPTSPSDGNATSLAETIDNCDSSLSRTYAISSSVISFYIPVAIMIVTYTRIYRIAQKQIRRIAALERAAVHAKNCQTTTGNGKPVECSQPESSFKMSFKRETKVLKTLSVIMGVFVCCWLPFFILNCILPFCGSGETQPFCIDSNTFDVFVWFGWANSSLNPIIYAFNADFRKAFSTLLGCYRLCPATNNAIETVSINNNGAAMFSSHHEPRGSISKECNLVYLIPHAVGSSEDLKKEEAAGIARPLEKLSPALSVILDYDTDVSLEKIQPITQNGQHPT
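Agonism was scored from calcium flux recorded over 180 s (1 read/s) after pintool compound addition, following a 10-cycle baseline. Cells were inducible force-coupled HEK293 TREx D1, plated overnight at 30 C and loaded with no-wash calcium dye.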
D1 PAM = human D1 dopamine receptor positive modulation | P21728 | HEK293 TREx D1 cells, calcium flux, dopamine EC20 potentiation | potentiation, % at 10 µM | 360,000 compounds, 0.036% hits | AID 504651; in the data active = potentiation above about 30%
D1 antag = human D1 dopamine receptor antagonism; activity change, negative = inhibition, % at 10 µM; HEK293 TREx D1 cells, calcium flux, dopamine EC80; hits give low values; P21728; 360,000 compounds, 3.2% hits; in the data active = activity change below about -30%
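Compound effects on dopamine-evoked calcium signalling were measured in tetracycline-induced HEK293 Trex D1 cells. Dopamine at EC80 followed a 180 s compound pre-read, and fluorescence was tracked kinetically for 180 s more.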
DRD3 antagonist = D3 dopamine receptor (human) antagonism | D3R cells, DiscoveRx beta-arrestin luminescence, antagonist mode; hits give low values | 360,000 compounds, 2.5% hits | max response, negative = inhibition, % | P35462; in the data active = max response below about -50%; inconclusive = no clear call, values can overlap the other calls
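Cells plated overnight at 1500 cells/well, then exposed to library compounds with dopamine controls for 90 minutes at 37 degrees C. DiscoveRx reagent added for 30–60 minutes at room temperature; luminescence read, quantitative HTS format.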
Of the large screens only hits and unclear results are named; the others gave an inactive call; ! = not confirmed by another sample.

CCCCOCCCNC(=O)C[C@@H]1C[C@@]2(C(=O)OCC)CCC=C2N(Cc2ccc(Cl)cc2Cl)C1=O	none (no result: D1 agonist, D1 PAM, D1 antag)
Cc1cc(C)n2nc(C(=O)OCC(=O)Nc3ccc(C)c(S(=O)(=O)N4CCOCC4)c3)nc2n1	none (no result: D1 agonist, D1 PAM, D1 antag)
COc1ccc([N+](=O)[O-])cc1NCc1cccnc1	none
Cc1ccc(OCCCCn2c(CO)nc3ccccc32)cc1	D1 antag -37.3
Cc1cc(C(=O)OCC(=O)NCc2cccs2)c2ccccc2n1	D1 antag -30.5
O=[N+]([O-])c1cc(C(F)(F)F)cc([N+](=O)[O-])c1N1CCN(S(=O)(=O)c2ccccc2)CC1	D1 antag -32
COc1cc(/C=C(\C#N)C(=O)NCC2CCCO2)ccc1O (centres undefined)	none
N#C/C(=C\c1cn(Cc2ccccc2)c2ccccc12)C(=O)NCc1ccco1	none
CNC(C)[C@@H]1CC[C@@H](N)[C@@H](O[C@H]2[C@H](O)[C@@H](O[C@H]3OC[C@](C)(O)[C@H](NC)[C@H]3O)[C@H](N)C[C@@H]2N)O1 (some centres undefined)	none (no result: D1 agonist, D1 PAM, D1 antag, DRD3 antagonist)
C/C(=N\Nc1ccc([N+](=O)[O-])cc1)c1ccc2c(c1)OCO2	D1 agonist 38, D1 antag -38
COc1ccc(CCNC(=O)C2(C)CCC(=O)N2Cc2ccc3c(c2)OCO3)cc1OC (centres undefined)	none
CCOC(=O)C1=CCC2c3c(c4ccccc4n3C)C(=O)C1N2C(=O)OC(C)(C)C (centres undefined)	DRD3 antagonist inconclusive
NS(=O)(=O)c1ccc(CCNC(=O)CCCNC(=O)c2ccc(Cl)cc2)cc1	D1 antag -32.7
CCOC(=O)C1=C(N)OC(C)=C(C#N)C1c1ccco1 (centres undefined)	none
O=S(=O)(Nc1ncn[nH]1)c1ccc2ccccc2c1	none
O=[N+]([O-])c1cc(C(F)(F)F)ccc1NC1CCN(Cc2ccccc2)CC1	DRD3 antagonist -74
O=C1N/C(=N\S(=O)(=O)Cc2ccccc2)S/C1=C/c1cc([N+](=O)[O-])ccc1O	D1 agonist 267, DRD3 antagonist inconclusive
CC(C)Oc1cccc(C(=O)NC(=S)Nc2ccccc2)c1	D1 antag -35
Cc1cccc(NC(=O)C2CCCN(C(=O)Nc3ccc(F)cc3)C2)c1 (centres undefined)	none
O=C1[C@H]2C(c3ccccc3)=NN(c3ccccc3)[C@H]2C(=O)N1c1ccccc1	D1 antag -45
Cc1cc(/C=N/NC(=O)CC#N)c(C)n1-c1ccc([N+](=O)[O-])cc1	D1 antag -37.1
CCn1c(=O)c2c(nc3n2CCCN3c2cccc(C)c2)n(C)c1=O	D1 antag -31.1
CCCn1c(=O)[nH]c2ccccc21	none
CCOCCCn1c(=N)c(C(=O)NCc2cccnc2)cc2c(=O)n3ccccc3nc21	none (no result: DRD3 antagonist)
CCn1c(SCC(=O)Nc2ccccc2F)nnc1-c1ccoc1C	DRD3 antagonist -55
CN1CCN(c2ncccc2S(=O)(=O)N2CCCCC2)CC1	DRD3 antagonist -67.2
CC1CCN(C(=O)c2[nH]cnc2C(=O)Nc2ccc(Cl)cc2)CC1	DRD3 agonist 45 (no result: D1 antag)
O/N=C/CCn1c(=S)sc2ccccc21	DRD3 antagonist -51
CCc1ccc(S(=O)(=O)N2c3ccc(C)cc3C3CN(C)CCC32)cc1 (centres undefined)	DRD3 antagonist inconclusive
O=C(NCCc1cccs1)c1ccc(Cn2c(SCc3cccc(F)c3)nc3cccnc32)cc1	none (no result: DRD3 antagonist)
COc1ccc(NC(=O)N2CCOc3ccc(Cl)cc32)cc1	none (no result: DRD3 antagonist)
CCCNC(=O)CCC(NS(=O)(=O)c1ccc(C)cc1)C(=O)NCCC (centres undefined)	DRD3 antagonist -56
O=C(NC1CCN(Cc2ccccc2)CC1)c1ccc2c(c1)OCCCO2	DRD3 antagonist -56.7
Cc1cc(F)ccc1-c1cc(C(=O)NC2CCCCC2)[nH]n1	DRD3 antagonist -83 (no result: D1 agonist, D1 PAM, D1 antag)
COc1cc2nc(Nc3ccc(C)c(C)c3)nc(N)c2cc1OC	D1 antag -35!
COc1cccc(CNc2nc3ccccc3n2C)c1O	DRD3 antagonist -56.7
CC(OC(=O)/C(C#N)=C/c1ccc(N(C)C)cc1)C(=O)NCc1ccco1 (centres undefined)	D1 agonist 35 (no result: DRD3 agonist, DRD3 antagonist)
COc1cccc(-c2cnc(C(O)c3ccc(Cl)cc3)[nH]2)c1 (centres undefined)	none (no result: D1 agonist, D1 PAM, D1 antag)
